BAZ2B block: blocks human BAZ2B; AlphaScreen BAZ2B-H3K14Ac peptide displacement; Q9UIF8; AID 504333; 360,000 tested, 4.4% active; Potency, µM (series often up to 114 µM), usual class: inhibitors; also: nearly all actives have a fitted effect of over 60% in size
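Compounds, titrated to a top concentration of 110 uM, were incubated 30 min at room temperature with preformed BAZ2B/acetyl-K14 H3 peptide complex (50 nM each). Proximity signal was measured by AlphaScreen after 20 min with beads.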
HP1b chromo inh: inhibitors of HP1-beta chromodomain binding to methylated histone tails; P83916; Potency, µM (doses to about 114 µM), hits mostly inhibitors; AlphaScreen HP1-beta / biotin-H3K9me3 peptide binding; 390,000 tested, 0.56% active; also: nearly all actives have a fitted effect of over 70% in size
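AlphaScreen: HP1-beta (50 nM) preformed 30 min with biotin-H3(1-18)K9me3 peptide (50 nM) in PBS pH 7.4, 0.01% Tween-20. Compound added for 30 min at RT, then streptavidin donor/nickel chelate acceptor beads (10 ug/mL) for 30 min.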
G9a inh: inhibitors of human histone lysine methyltransferase G9a. Potency, µM (doses to about 102 µM), most hits filed as inhibitors. AID 504332. 350,000 tested, 8.8% active. G9a H3K9 monomethylation, AlphaScreen, 2 h; also: nearly all actives have a fitted effect of over 75% in size
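Signal arises when biotinylated H3K9 peptide, once monomethylated, bridges streptavidin donor and antibody-captured acceptor beads. Enzyme at 20 nM was preincubated 15 min with test compounds; peptide 500 nM and SAM 20 uM then reacted for 2 h.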
JMJD2A Tudor: JMJD2A Tudor domain (human) inhibition; AlphaScreen JMJD2A-Tudor / H3K4me3 peptide binding; Potency, µM (highest dose often 114 µM), actives largely listed as inhibitors; 390,000 tested, 4.4% active; AID 504339; also: nearly all actives have a fitted effect of over 50% in size
Target sequence (O75164 whole entry, looked up, the tested form may be a part): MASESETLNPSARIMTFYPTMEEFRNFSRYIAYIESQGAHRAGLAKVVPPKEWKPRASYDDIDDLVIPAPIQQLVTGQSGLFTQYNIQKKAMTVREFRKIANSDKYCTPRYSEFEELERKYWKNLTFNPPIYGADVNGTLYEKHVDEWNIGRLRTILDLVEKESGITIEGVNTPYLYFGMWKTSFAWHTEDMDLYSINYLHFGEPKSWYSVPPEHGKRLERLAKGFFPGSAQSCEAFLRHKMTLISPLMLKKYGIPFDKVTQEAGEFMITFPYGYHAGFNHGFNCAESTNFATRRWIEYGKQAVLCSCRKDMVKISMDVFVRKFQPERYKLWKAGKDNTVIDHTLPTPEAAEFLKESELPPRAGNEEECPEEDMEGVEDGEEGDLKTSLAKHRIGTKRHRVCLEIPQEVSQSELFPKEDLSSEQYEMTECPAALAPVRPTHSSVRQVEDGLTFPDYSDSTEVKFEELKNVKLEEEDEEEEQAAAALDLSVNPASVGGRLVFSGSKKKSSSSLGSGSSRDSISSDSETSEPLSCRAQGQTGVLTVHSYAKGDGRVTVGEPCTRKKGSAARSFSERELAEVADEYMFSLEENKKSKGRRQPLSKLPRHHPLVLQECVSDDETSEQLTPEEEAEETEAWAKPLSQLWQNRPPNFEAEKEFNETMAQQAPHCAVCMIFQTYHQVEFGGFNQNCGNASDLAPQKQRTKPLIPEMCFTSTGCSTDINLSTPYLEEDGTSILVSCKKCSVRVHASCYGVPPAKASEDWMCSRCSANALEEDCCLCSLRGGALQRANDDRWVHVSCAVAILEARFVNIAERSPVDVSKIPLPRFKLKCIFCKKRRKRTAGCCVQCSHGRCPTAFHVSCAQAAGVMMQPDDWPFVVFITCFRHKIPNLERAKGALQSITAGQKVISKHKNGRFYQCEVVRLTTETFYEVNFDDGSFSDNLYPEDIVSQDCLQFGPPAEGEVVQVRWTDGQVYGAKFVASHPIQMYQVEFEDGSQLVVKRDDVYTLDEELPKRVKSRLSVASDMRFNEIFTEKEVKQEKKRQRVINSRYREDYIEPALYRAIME
PLK1 PBD block: blocks phosphopeptide binding to human PLK1 polo-box domain. Plk1 PBD binding of FITC phosphopeptide, fluorescence polarization. 360,000 tested, 2.8% active. AID 720504. Potency, µM, most hits filed as inhibitors; also: series mostly up to about 57 µM; nearly all actives have a fitted effect of over 65% in size
Sfp PPTase inh: inhibitors of Bacillus subtilis Sfp phosphopantetheinyl transferase | Q9F4F7 | Biochemical Sfp PPTase activity, qHTS | Potency, µM, most hits filed as inhibitors | 310,000 tested, 3.5% active;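 also: the enzyme is Sfp with the accession as filed and its product quenches rhodamine fluorescence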
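Step 1, compound plus 15 nM Sfp-PPTase, 15 min, room temperature. Step 2, add rhodamine-CoA (5 uM) and BHQ-2-YbbR (12.5 uM). Step 3, read 525/598 nm fluorescence at 0 and 30 min.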
Large screens that a line does not name were inactive; ! = repeats disagree. Rows were chosen to be rich in hits. Some 12% of all compounds tested hit in one or more screens of this group. Calls follow the shape of the dose curve; as a rule, active = well fitted curve in the direction sought with a large enough effect; inconclusive = small, poorly fitted or top-dose-only effect, or another doubt; inactive = no such curve, though single readings can be large; an effect the other way counts as inactive or inconclusive.

OC1(c2ccccc2)CN(c2ccccc2)C2=[N+]1CCS2 (stereo unspecified)	BAZ2B block 40µM
Cc1nc(Nc2ccncc2)c2oc3ccccc3c2n1	none
COc1ccc(CNC(=S)Nc2ccccc2C)cc1	JMJD2A Tudor inconclusive, PLK1 PBD block 17µM
Cc1ccc(C(c2nnnn2Cc2cccs2)N2CCN(C(=O)c3ccco3)CC2)cc1 (stereo unspecified)	BAZ2B block inconclusive, G9a inh 40µM, JMJD2A Tudor inconclusive
O=C(Nc1cccc2cccnc12)c1cccc([N+](=O)[O-])c1	G9a inh 79µM
Cc1cc(C)c(N)c(C(=O)O)c1	none
NNC(=S)NC1CCS(=O)(=O)C1 (stereo unspecified)	HP1b chromo inh inconclusive, JMJD2A Tudor inconclusive, Sfp PPTase inh 8.91µM (no result: G9a inh)
O=C(/C=C/c1ccco1)NCC1(c2ccccc2)CCCC1	G9a inh 11µM
COCCNC(=O)/C(C#N)=C/c1ccc(N2CCOCC2)o1	G9a inh inconclusive
CCOc1cccc(NC(=O)C(Cc2cccs2)c2nn[nH]n2)c1 (stereo unspecified)	BAZ2B block inconclusive, G9a inh 56.2µM, Sfp PPTase inh inconclusive
O=C(c1ccccc1)N1CCCC(c2nc3c(nnn3Cc3ccc(F)cc3F)c(=O)[nH]2)C1 (stereo unspecified)	none (no result: PLK1 PBD block, Sfp PPTase inh)
CCCc1nc2c(s1)CCc1onc(-c3ccc(Br)cc3)c1-2	PLK1 PBD block 15µM (no result: BAZ2B block, G9a inh, Sfp PPTase inh)
O=C(CP(=O)(c1ccccc1)c1ccccc1)N/N=C/c1cc(Br)cc(Br)c1O	none
Cc1ccc(/C=C/C(=O)OCC(=O)Nc2ccc3[nH]c(=O)[nH]c3c2)o1	G9a inh 40µM (no result: Sfp PPTase inh)
S=c1[nH]nc(-c2cc(-c3ccccc3)n[nH]2)n1/N=C/C=C/c1ccco1	BAZ2B block inconclusive, HP1b chromo inh inconclusive, G9a inh 1.8µM, JMJD2A Tudor inconclusive, PLK1 PBD block inconclusive, Sfp PPTase inh 16µM
CCc1ccccc1NC(=O)Nc1cc(C(=O)NCc2ccc(C(C)C)cc2)ccc1N1CCCC1	none (no result: PLK1 PBD block, Sfp PPTase inh)
COc1cc2oc(=O)c3c4c(cc5ccc(c1CCN(C)C)c2c53)OCO4	none (no result: BAZ2B block, HP1b chromo inh, G9a inh, JMJD2A Tudor, PLK1 PBD block)
Cc1ccc2[nH]cc(/C=C/c3cc[n+](C)cc3)c2c1	G9a inh 45µM
O=C(O)c1ccc(Cn2cnc3cccnc32)cc1	G9a inh 40µM
COc1ccccc1/C=C1\SC(=S)N(NS(=O)(=O)c2ccc(C)cc2)C1=O	BAZ2B block 50.1µM, G9a inh inconclusive, JMJD2A Tudor inconclusive, PLK1 PBD block 26.7µM
FC(F)(F)c1ccccc1C1C2=C(Nc3ncnn31)c1ccccc1CCC2 (stereo unspecified)	G9a inh inconclusive, Sfp PPTase inh 28.2µM (no result: HP1b chromo inh, JMJD2A Tudor, PLK1 PBD block)
NC(=S)N/N=C\c1ccccc1OCc1ccccc1	BAZ2B block inconclusive
COc1ccc(NC(=S)Nc2ccccn2)cc1	G9a inh 39.8µM
O=c1oc2ccccc2nc1/C=C(\O)c1ccccc1	BAZ2B block inconclusive, Sfp PPTase inh inconclusive (no result: G9a inh)
CCn1c(NN)nc2sc3c(c2c1=O)CCC3	G9a inh 45µM, JMJD2A Tudor inconclusive, Sfp PPTase inh 56µM
O=C(/C=C/c1cccc(Cl)c1)NCCc1ccccc1	Sfp PPTase inh 20µM
CCCCn1c(N)c(N(CCOC)C(=O)CN2c3ccccc3CC2C)c(=O)[nH]c1=O (stereo unspecified)	G9a inh 20µM
CCNc1ncc2nc(CCc3ccccc3)c(=O)n(C)c2n1	none (no result: BAZ2B block, HP1b chromo inh, JMJD2A Tudor, PLK1 PBD block)
N/C(CS(=O)(=O)c1ccccn1)=N\OC(=O)c1ccccc1Cl	G9a inh inconclusive, JMJD2A Tudor inconclusive
C/C(=N\NC(=O)c1cccs1)c1ccncc1	none
Cc1cc(/C=N/NC(=O)C(O)(c2ccccc2)c2ccccc2)c(C)n1-c1cccc(C(=O)O)c1	BAZ2B block 56µM, G9a inh 40µM, JMJD2A Tudor inconclusive, Sfp PPTase inh 40µM
CSc1nc2ccc(NC(=O)c3ccco3)cc2s1	none
COc1ccccc1NC(=O)CC(=O)Nc1ccccc1OC	none
O=C(CSc1nc2c(sc3ccccc32)c(=O)n1CCO)NCC1CCCO1 (stereo unspecified)	none
COCCn1c(C)cc(C2=NNC(=Nc3ccccc3F)SC2)c1C	BAZ2B block inconclusive, G9a inh 7.94µM, JMJD2A Tudor 89.1µM, Sfp PPTase inh 35.5µM
CC[C@]1(O)C[C@@H]2CN(CCc3c([nH]c4ccccc34)[C@@](C(=O)OC)(c3cc4c(cc3OC)N(C)C3[C@]45CCN4CC=C[C@](CC)(C45)[C@@H](OC(C)=O)[C@]3(O)C(=O)OC)C2)C1 (stereo partly specified)	G9a inh 14.1µM (no result: BAZ2B block, HP1b chromo inh, JMJD2A Tudor, PLK1 PBD block)
O=C(O)C(Cc1c[nH]c2ccccc12)N1C(=O)C2C3c4ccccc4C(c4ccccc43)C2C1=O (stereo unspecified)	BAZ2B block inconclusive, G9a inh 25µM
CCOC(=O)c1cc(C)n(CCc2ccccc2)c1C	none
COc1ccc(CCNC(=O)c2cnn(-c3ccc(F)cc3)c2C2CCN(C(=O)OC(C)(C)C)CC2)c(OC)c1	JMJD2A Tudor inconclusive (no result: PLK1 PBD block, Sfp PPTase inh)
Cc1nc(NC(=O)c2ccc([N+](=O)[O-])cc2Cl)sc1C(=O)N(C)C	G9a inh inconclusive, JMJD2A Tudor inconclusive, PLK1 PBD block 19µM, Sfp PPTase inh 40µM
O=C(Nc1ncnc2sc3c(c12)CCCC3)c1ccncc1	G9a inh 44.7µM
O=C1[C@@H]2Cc3c([nH]c4ccccc34)[C@@H](c3ccccc3)N2C(=O)[C@@H]2Cc3c([nH]c4ccccc34)[C@@H](c3ccccc3)N12	BAZ2B block inconclusive, G9a inh 14µM, Sfp PPTase inh inconclusive (no result: HP1b chromo inh, JMJD2A Tudor, PLK1 PBD block)
COc1cc(OC)nc(Oc2ccccc2C(=O)Oc2ccc(Cl)cc2)n1	none
Cc1ccc(C)c(N2CCN(C(=O)C3CCN(C(=O)c4cc5sccc5n4C)CC3)CC2)c1	BAZ2B block 25µM, G9a inh inconclusive, JMJD2A Tudor inconclusive (no result: PLK1 PBD block, Sfp PPTase inh)
COc1ccc2c(c1)sc1ncc(C(=O)NCc3ccc(OC(C)C)cc3)c(=O)n12	none (no result: PLK1 PBD block, Sfp PPTase inh)
COC(=O)C1=C(C(=O)OC)[C@@H]2N(Cc3ccccc3)c3ccccc3[C@@]23C[C@@H](C(=O)OC)N(S(=O)(=O)c2ccc(C)cc2)C3=N1	none (no result: BAZ2B block, HP1b chromo inh, G9a inh, JMJD2A Tudor, PLK1 PBD block)
CCc1ccc(N=c2c([N+](=O)[O-])nn(-c3ccccc3)n2O)cc1	BAZ2B block 32µM, HP1b chromo inh inconclusive, G9a inh inconclusive, JMJD2A Tudor 45µM, Sfp PPTase inh inconclusive
O=C(C[n+]1ccc(C(=O)NCc2ccccc2)cc1)c1ccc(OC(F)F)cc1	G9a inh inconclusive
COc1cc(C(C2C(=O)CC(C)(C)CC2=O)C2C(=O)CC(C)(C)CC2=O)cc(OC)c1OC	G9a inh 45µM, PLK1 PBD block inconclusive, Sfp PPTase inh inconclusive

Source: PubChem BioAssay (National Center for Advancing Translational Sciences (NCATS))
